# Laboratory results taken from PubChem BioAssay.
# Values joined by “and” are separate entries in the source; they are usually repeats but may differ in a detail not shown here. Equal entries are not always repeated. Inconclusive results are not listed. Active and inactive are the calls of the source. Unless noted, the rule behind the calls is not given here.
# Key:
# [1] = GFP-Q80 aggregate reduction, neuronal-like cells, cell-based, NGF-treated PC12, GFPQ80 (AID 1614); conditions: PC12 NGF-treated GFP-polyQ80 inclusion reduction;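 note: lower means fewer inclusions and 0 means no inclusions at all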
# [2] = compounds altering circadian rhythm period length – cell-based, LOPAC library, luminescence reporter (AID 2774); conditions: circadian reporter cells, at 7 µM, actives lie on both sides;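 note: values are relative to mean of DMSO wells on each plate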
# [3] = compounds altering viability of human ES cells (AID 493140); conditions: human embryonic stem cell survival screen; stronger effect = higher value;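 note: cells exposed to compounds for four days before counting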
# [4] = system: Hepatitis C virus NS3 helicase; test: blockers of NS3h binding to ssDNA – biochemical, fluorescence polarization, LOPAC1280 library, primary screen (AID 687035; in the data active = inhibition above about 37%); conditions: Purified HCV NS3 helicase, Cy5-dT15 ssDNA binding fluorescence polarization; stronger effect = higher value; concentration not given here
# [5] = compounds altering Cy5-DNA-NS3h complex signal – biochemical, LOPAC1280, artefact control for HCV NS3 helicase inhibitor project (AID 687037); conditions: Cy5-DNA-NS3h complex fluorescence interference counterscreen
# [6] = viability loss in pontine glioma line – cell-based, SU-DIPG-XVII, MIPE5.0, CellTiter-Glo, qHTS, dose response (AID 1347060; cut-off not given, nearly all actives have AC50 up to about 26 µM;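 for AC50: cells exposed to compound for 48 hours before viability readout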); conditions: CellTiter-Glo ATP luminescence
# [7] = viability loss in pontine glioma line – cell-based, SU-DIPG-XIII, MIPE4.0, CellTiter-Glo, qHTS, dose response (AID 1347061; cut-off not given, nearly all actives have AC50 up to about 37 µM;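 note: cells exposed to compound for 48 hours before readout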); conditions: CellTiter-Glo ATP luminescence
# [8] = viability loss in pontine glioma line – cell-based, JHH-DIPG-1, MIPE4.0, CellTiter-Glo, qHTS, dose response (AID 1347062; cut-off not given, nearly all actives have AC50 up to about 27 µM;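 for AC50: cells exposed to compound for two days before readout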); conditions: JHH-DIPG-1 viability, CellTiter-Glo ATP luminescence
# [9] = viability loss in pontine glioma line – cell-based, SU-DIPG-XIII, MIPE5.0, CellTiter-Glo, qHTS, dose response (AID 1347064; cut-off not given, nearly all actives have AC50 up to about 23 µM;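 for AC50: cells exposed to compound for 48 hours before the viability read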); conditions: CellTiter-Glo ATP luminescence
# [10] = viability loss in pontine glioma line – cell-based, SU-DIPG-XXV, MIPE5.0, CellTiter-Glo, qHTS, dose response (AID 1347065; cut-off not given, nearly all actives have AC50 up to about 26 µM;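 note: cells exposed to compound for 48 hours before ATP readout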); conditions: CellTiter-Glo ATP luminescence
# [11] = growth inhibition of DIPG cells – cell-based, MIPE4.0 library, CellTiter-Glo luminescence, qHTS (AID 1347066; cut-off not given, nearly all actives have AC50 up to about 30 µM;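 note: cells exposed to compound for 48 hours before readout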); conditions: SU-DIPG-VI viability, CellTiter-Glo ATP luminescence
# [12] = JHH-DIPG-1 glioma cell viability, MIPE5.0 library, CellTiter-Glo luminescence, qHTS (AID 1347067; cut-off not given, nearly all actives have AC50 up to about 26 µM;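 note: cells exposed to compound for 48 hours before readout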); conditions: JHH-DIPG-1 glioma viability, CellTiter-Glo ATP luminescence
# [13] = growth inhibition of DIPG cells – cell-based, MIPE5.0 library, qHTS (AID 1347068; cut-off not given, nearly all actives have IC50 up to about 30 µM;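 for IC50: cells exposed to compound for 48 hours before viability readout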); conditions: SU-DIPG-XXV viability
# [14] = blockers of cellular phospholipid synthesis – cell-based, LOPAC library, screen 4, primary screen (AID 1347384); conditions: animal cells, phospholipid biosynthesis inhibition screen; at 10 µM
# [15] = galactose survival enhancers in mitochondrial complex I cybrids – cell-based, galactose medium, ATP luminescence, primary screen (AID 1645843;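 active = z-score of at least 1.8 in each of two replicates, scored against plate mean and spread of sample wells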;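 note: positive z means more ATP and so rescue of galactose-driven cybrid death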); conditions: complex I mutant cybrid cells, 72 h, stronger effect = higher value
# [16] = viability loss with induced miR-34 in A549 – imaging, A549 dox-inducible miR-34, nuclei and caspase counts, primary screen (AID 1347080;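 active = compounds whose cell count with miR-34 switched on is under 0.7 times the count with it off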); conditions: A549 miR-34 inducible, Hoechst nuclei count, 48 h
# [17] = growth inhibition, MDA-MB-436, cell-based, BGB or cisplatin combos, synergistic combos for chromothripsis tumors (AID 1671458); conditions: MDA-MB-436 breast carcinoma growth inhibition, drug combinations, stronger effect = higher value;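 note: cells exposed for 96 hours; 0% = vehicle DMSO and 100% = killing by high DMSO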
# [18] = BT084 cell growth, single and combined drugs, ICGC_MB145, cisplatin and BGB IC40 combos (AID 1671461; in the data active = inhibition above about 80%;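 note: cells exposed to drugs for 96 hours; 0% = vehicle DMSO and 100% = high DMSO full killing control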); conditions: BT084 medulloblastoma cells, drug combinations, stronger effect = higher value
# [19] = RCMB18 cell growth, single agent and combined, cisplatin and BGB IC40 combos (AID 1671462; in the data active = inhibition above about 80%;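 note: cells exposed to compound for four days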); conditions: RCMB18 medulloblastoma cells, stronger effect = higher value
# [20] = CRL1545 cell growth, single agent and combined, cisplatin and BGB IC20 combos (AID 1671464; in the data active = inhibition above about 80%;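 note: cells exposed to compound for 96 hours before readout; 0% = vehicle DMSO and 100% = high DMSO killing control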); conditions: CRL1545 osteosarcoma cells, stronger effect = higher value
smiles,measurement,setting,value
NS(=O)(=O)c1cc2c(cc1Cl)NCNS2(=O)=O,inclusion score,[1],2
same,period change,[2],0.06 h (inactive)
same,survival,[3],7.5 (inactive)
same,inhibition,[4],-1% (inactive)
same,fluorescence ratio (interference),[5],1 (inactive)
same,outcome,[6],inactive
same,outcome,[7],inactive
same,outcome,[8],inactive
same,outcome,[9],inactive
same,outcome,[10],inactive
same,outcome,[11],inactive
same,outcome,[12],inactive
same,outcome,[13],inactive
same,outcome,[14],inactive
same,z-score,[15],0.29 (inactive) and 0.995 (inactive)
COCCOC(=O)C1=C(C)NC(C)=C(C(=O)OC(C)C)C1c1cccc([N+](=O)[O-])c1 (stereo not drawn),period change,[2],0.19 h (inactive)
same,survival,[3],3 (inactive)
same,inhibition,[4],-4% (inactive)
same,fluorescence ratio (interference),[5],0.9 (inactive)
same,outcome,[14],inactive
N[C@@H]1CONC1=O,inclusion score,[1],2
same,period change,[2],0.11 h (inactive)
same,survival,[3],4.33 (inactive)
same,inhibition,[4],-2% (inactive)
same,fluorescence ratio (interference),[5],0.9 (inactive)
same,outcome,[6],inactive
same,outcome,[7],inactive
same,outcome,[8],inactive
same,outcome,[9],inactive
same,outcome,[10],inactive
same,outcome,[11],inactive
same,outcome,[12],inactive
same,outcome,[13],inactive
same,outcome,[14],inactive
same,z-score,[15],0.55 (inactive) and 0.975 (inactive)
CCc1cc(C(N)=S)ccn1,inclusion score,[1],2
same,survival,[3],9.25 (inactive)
same,outcome,[6],inactive
same,outcome,[7],inactive
same,outcome,[8],inactive
same,outcome,[10],inactive
same,outcome,[11],inactive
same,outcome,[12],inactive
same,outcome,[13],inactive
same,z-score,[15],0.725 (inactive)
OC(Cn1cncn1)(Cn1cncn1)c1ccc(F)cc1F,inclusion score,[1],2
same,outcome,[6],inactive
same,outcome,[7],inactive
same,outcome,[8],inactive
same,outcome,[9],inactive
same,outcome,[10],inactive
same,outcome,[11],inactive
same,outcome,[12],inactive
same,outcome,[13],inactive
same,z-score,[15],1.3 (inactive) and 0.555 (inactive)
CC(C)Cc1ccc(C(C)C(=O)O)cc1 (stereo not drawn),inclusion score,[1],2
same,period change,[2],0.16 h (inactive)
same,inhibition,[4],-2% (inactive)
same,fluorescence ratio (interference),[5],1 (inactive)
same,outcome,[6],inactive
same,outcome,[7],inactive
same,outcome,[8],inactive
same,outcome,[9],inactive
same,outcome,[10],inactive
same,outcome,[11],inactive
same,outcome,[13],inactive
same,outcome,[14],inactive
same,z-score,[15],0.975 (inactive) and -0.01 (inactive) and 0.46 (inactive)
CC1(C)O[C@@H]2[C@@H](CO[C@@]3(COS(N)(=O)=O)OC(C)(C)O[C@@H]23)O1,fold change,"[16]; stronger effect = lower value, cell number ratio, induced over uninduced",0.931 (inactive) and 0.874 (inactive)
same,fold change,[16]; measured here: relative caspase fold change +Dox/-Dox,1.93 and 6.61
same,cell count,"[16]; measured here: total cells with miR-34 induction, stronger effect = lower value",9480 and 11800
same,cell count,[16]; measured here: total cells without miR-34 induction,10200 and 13500
same,z-score,[15],-0.1 (inactive)
CC1Cc2ccccc2N1NC(=O)c1ccc(Cl)c(S(N)(=O)=O)c1 (stereo not drawn),inclusion score,[1],2
same,outcome,[6],inactive
same,outcome,[7],inactive
same,outcome,[8],inactive
same,outcome,[12],inactive
same,outcome,[13],inactive
same,z-score,[15],0.635 (inactive) and 0.155 (inactive)
NNCCc1ccccc1,inclusion score,[1],2
same,period change,[2],0.145 h (inactive)
same,survival,[3],9.5 (inactive)
same,inhibition,[4],-1% (inactive)
same,fluorescence ratio (interference),[5],0.9 (inactive)
same,outcome,[6],inactive
same,AC50,[7],9.35 µM (active)
same,outcome,[8],inactive
same,outcome,[9],inactive
same,outcome,[10],inactive
same,outcome,[11],inactive
same,outcome,[12],inactive
same,outcome,[13],inactive
same,outcome,[14],inactive
same,z-score,[15],0.14 (inactive) and 0.22 (inactive) and 0.6 (inactive)
CC(COc1ccccc1)N(CCCl)Cc1ccccc1 (stereo not drawn),period change,[2],0.03 h (inactive)
same,survival,[3],5.08 (inactive)
same,inhibition,[4],-1% (inactive)
same,fluorescence ratio (interference),[5],1 (inactive)
same,outcome,[6],inactive
same,outcome,[7],inactive
same,outcome,[8],inactive
same,outcome,[9],inactive
same,outcome,[10],inactive
same,outcome,[11],inactive
same,outcome,[12],inactive
same,outcome,[13],inactive
same,z-score,[15],-0.605 (inactive) and -1.23 (inactive)
O=C1c2c(O)ccc(O)c2C(=O)c2c(NCCNCCO)ccc(NCCNCCO)c21,period change,[2],-1.74 h (active)
same,survival,[3],0.583 (inactive)
same,inhibition,[4],119% (active)
same,fluorescence ratio (interference),[5],0.5 (active)
same,AC50,[6],0.417 µM (active)
same,AC50,[7],18.7 µM (active)
same,AC50,[8],2.35 µM (active)
same,AC50,[9],10.5 µM (active)
same,AC50,[10],11.8 µM (active)
same,AC50,[11],23.5 µM (active)
same,IC50,[13],18.6 µM (active)
same,outcome,[14],inactive
same,z-score,[15],-1.29 (inactive) and -1.52 (inactive) and -2.29 (inactive)
same,inhibition,[17]; at 0.5 µM,53.4% (inactive)
same,inhibition,"[17]; measured here: BGB combination, at 0.5 µM",42.1%
same,inhibition,"[17]; measured here: BGB combination, at 5 µM",93.8%
same,inhibition,"[17]; measured here: cisplatin combination, at 0.5 µM",45.8%
same,inhibition,"[17]; measured here: cisplatin combination, at 5 µM",95.6%
same,inhibition,[18]; at 0.5 µM,-10.6% (inactive)
same,inhibition,"[18]; cisplatin combination, at 0.5 µM",42.8%
same,inhibition,"[18]; cisplatin combination, at 5 µM",49.8%
same,inhibition,"[18]; measured here: BGB IC40 combination 0.05 uM, at 0.05 µM",-13%
same,inhibition,"[18]; single agent, at 5 µM",75.3%
same,inhibition,[19]; at 0.5 µM,-1.35% (inactive)
same,inhibition,"[19]; cisplatin combo, at 5 µM",70.8%
same,inhibition,"[19]; measured here: BGB IC40 combination, at 0.05 µM",-3.01%
same,inhibition,"[19]; measured here: combination with cisplatin, at 0.5 µM",-18.9%
same,inhibition,"[19]; single agent, at 5 µM",55.2%
same,inhibition,[20]; at 0.5 µM,65.5% (inactive)
same,inhibition,"[20]; measured here: with BGB IC20 combination, at 0.5 µM",74%
same,inhibition,"[20]; measured here: with cisplatin IC20 combination, at 0.5 µM",61.2%
same,inhibition,"[20]; single agent, at 0.05 µM",43.2%
same,inhibition,"[20]; single agent, at 5 µM",99.2%
CC(C)C(=O)Nc1ccc([N+](=O)[O-])c(C(F)(F)F)c1,period change,[2],-0.165 h (inactive)
same,survival,[3],18.4 (inactive)
same,inhibition,[4],-1% (inactive)
same,fluorescence ratio (interference),[5],1 (inactive)
same,outcome,[6],inactive
same,outcome,[7],inactive
same,AC50,[8],18.7 µM (active)
same,outcome,[9],inactive
same,outcome,[11],inactive
same,outcome,[12],inactive
same,outcome,[13],inactive
same,outcome,[14],inactive
same,z-score,[15],-0.565 (inactive) and -0.735 (inactive) and -1.1 (inactive)
COc1ccccc1OCCNCC(O)COc1cccc2[nH]c3ccccc3c12 (stereo not drawn),inhibition,[4],-2% (inactive)
same,fluorescence ratio (interference),[5],1 (inactive)
same,outcome,[8],inactive
same,outcome,[14],inactive
NNC(=O)c1ccncc1,inclusion score,[1],2
same,survival,[3],30.9 (inactive)
same,outcome,[6],inactive
same,outcome,[7],inactive
same,outcome,[8],inactive
same,outcome,[10],inactive
same,outcome,[11],inactive
same,outcome,[12],inactive
same,outcome,[13],inactive
same,z-score,[15],0.55 (inactive) and 0.315 (inactive)
